The text below walks through data of PubChem BioAssay AID2242 (National Center for Advancing Translational Sciences (NCATS), 2010).

SMILES strings stand for the structures. Hit rate of the full screen: of about 200,000 compounds, about 720 (0.36%) were called active. About 8% were inconclusive and are not listed. Calls come from the whole dose curve; as a rule, active = well fitted activation curve with a large enough effect; inconclusive = small, poorly fitted or top-dose-only effect, or effect the other way, or another doubt; inactive = flat fitted curve, though single readings scatter. Some of the results follow.
Potency is the fitted concentration of half-maximal effect.

This experiment concerns the target Lysosomal alpha-glucosidase (Homo sapiens) (UniProt P10253). The experiment in a line: qHTS Assay for Activators of Human alpha-Glucosidase as a Potential Chaperone Treatment of Pompe Disease. Note: nearly all actives have a fitted effect of over 80% in size. To be noted: purified enzyme, 4-MU-alpha-glucoside fluorescence, 20 min; series mostly up to 76.9 µM. From the text:
NIH Chemical Genomics Center [NCGC] NIH Molecular Libraries Probe Production centers Network [MLPCN] MLPCN Grant: 1R03MH084841-01 Assay Submitter (PI): Wei Zheng NCGC Assay Overview: Alpha-glucosidase is responsible for hydrolysis of terminal, non-reducing 1,4-linked alpha-D-glucose residues with release of alpha-D-glucose. It is a lysosomal hydrolase that is required for the degradation of a small percentage (1-3%) of cellular glycogen in human. Deficiency of this enzyme results in glycogen-storage disease type II (GSDII), also referred to as Pompe disease, an autosomal recessive disorder. Structurally normal glycogen is accumulated in lysosomes and cytoplasm in affected patients, primarily in muscle tissues. Excessive glycogen storage within lysosomes may interrupt normal functioning of other organelles and leads to cellular injury. In turn, this leads to enlargement and dysfunction of the entire organ involved (eg, cardiomyopathy and muscle weakness). It has reported that the improper folding and trafficking of alpha-glucosidase resulting from the genetic mutations may account for a significant number of Pompe patients. […] We optimized this alpha-glucosidase assay in 1536-well plate format for identifying the novel small molecule inhibitors with the structures other than the sugar analogs in order to develop the new pharmacological chaperones, but are also able to detect potential activators. In conjunction with assays against alpha-galactosidase (AID 1467), fluorogenic false positive compounds can be identified.
NCGC Assay Protocol Summary: This is a fluorogenic enzyme assay with 4-methylumbelliferyl-alpha-D-[…] as the substrate and human alpha-glucosidase as the enzyme preparation. Upon the hydrolysis of this fluorogenic substrate, the resulting product, 1. 4-methyllumbelliferone, can be excited at 365 nm and emits at 440 nm which can be detected by a standard fluorescence plate reader. Data were normalized to the controls for basal activity (without enzyme) and 100% activity (with enzyme). In the AC50 values were determined from concentration-response data modeled with the standard Hill equation. Assay buffer: 50 mM citric acid (titrated with potassium phosphate to pH 5.0), 0.005% Tween-20, pH 5.0. (pH 5.0 is an optimal condition for this enzyme assay) 1536-well assay protocol for the human alpha-glucosidase: (1) Add 2 ul/well of enzyme (4 nM final) (2) Add 23 nL compounds in DMSO solution. The final titration was 0.7 nM to 77 uM. (3) Add 1 ul of substrate (400 uM final) (4) Incubate at room temperature for 20 min. (5) Add 2 ul stop solution (1M NaOH and 1M Glycine mixture, pH 10) (6) Detect the assay plate in a ViewLux plate reader (PerkinElmer) with Ex=365 nm and Em=440nm. Keywords: Alpha-glucosidase, Pompe Disease, pharmacological chaperone, chaperone therapy, high throughput screening, alpha-glucosidase inhibitor, MLSMR, MLSCN, NIH Roadmap, qHTS and NCGC
Take `CCc1c(C)c2cc(Cl)c(O)c(CN(CC)CC)c2oc1=O`: the Potency was 35.5 µM (active). In the case of `CCc1cc(=O)oc2c(C)c(O)c(CN3CCCCC3)cc12`, the Potency was 35.5 µM (active). In the case of `CCC(C)n1c(-c2ccco2)nc2nc3ccccc3nc21` (centres undefined) it was 39.8 µM (active). In the case of `Cc1ccc(C)n1-c1nccc(-c2ccco2)n1` it was 22.4 µM (active).

Consider `Cc1cc(=O)oc2c(CN(C)Cc3ccccc3)c(O)ccc12`, for which the Potency was 35.5 µM (active). In the case of `CN(C)c1oc(/C=C/c2ccccc2)nc1C#N`, the Potency was 31.6 µM (active). In the case of `CCc1c(C)c2cc(Cl)c(O)c(CN3CCCCC3)c2oc1=O` it was 31.6 µM (active). With `c1ccc2c(N3CCOCC3)nc(N3CCOCC3)nc2c1`, the Potency was 28.2 µM (active).

As for `CC1=CN2C(=NC(=O)CC2(C)C(=O)N(CC(=O)NC2CCCC2)c2cc(C)cc(C)c2)C=C1` (centres undefined), the Potency was 39.8 µM (active).

Take `CCCCc1cc(=O)oc2c(CN(CC)CC)c(O)c(Cl)cc12`: the Potency is 35.5 µM (active).

`Nc1ccc(-c2nc3ccc(C(=O)O)cc3s2)cc1`: the Potency was 35.5 µM (active). For the compound `Nc1ccc(-c2nc3ccc(N)cc3[nH]2)cc1`, the Potency is 39.8 µM (active).

Take `COC(=O)c1ccc2c(=O)n(CCCCCC(=O)O)c(=O)[nH]c2c1`: the Potency was 31.6 µM (active). The value for `CC(C)C(=O)Nc1c2c(nc3ccccc13)N(C)CC2` was 35.5 µM (active); that for `Cc1ccc(-c2nn(-c3ccccc3)cc2/C=C/C(=O)Nc2nccs2)cc1` was 35.5 µM (active). In the case of `CCOC(=O)c1cc2c(=O)n3ccccc3nc2n(CC2CCCO2)c1=NC(C)=O` (centres undefined) it was 35.5 µM (active); in that of `Nc1nc(N)c2nc(-c3ccccc3)c(N)nc2n1`, 39.8 µM (active); in that of `COC(=O)C1=CNC=C(C(=O)OC)C1c1ccccc1Cl`, 31.6 µM (active). In the case of `Cc1cc(NCCCn2ccnc2)n2c(nc3ccccc32)c1C#N` it was 35.5 µM (active); in that of `CCN(CC)Cc1c(O)ccc2c(C)c(CC(=O)OC)c(=O)oc12`, 35.5 µM (active); in that of `COC(=O)C1=CN(C2CC2)C=C(C(=O)OC)C1c1ccccc1OC`, 35.5 µM (active).

Turning to `CCOC(=O)c1c(N)n(CC(C)NC(=O)C2CC2)c2nc3ccccc3nc12` (centres undefined), the Potency is 35.5 µM (active).

In the case of `CCOC(=O)c1sc2c(c1C)C(c1cccs1)C1=C(CCCC1=O)N2` (centres undefined), the Potency is 25.1 µM (active). In the case of `Cc1ccc(-c2cc(C(=O)O)c3sc(N4CCCCC4)nc3n2)cc1` it was 28.2 µM (active); in that of `Cc1cc(=O)oc2cc(OCc3ccc(C(=O)N4CCN(c5ccccc5)CC4)cc3)ccc12`, 39.8 µM (active). In the case of `CCCCN(CC)CCNC(=O)CCC(=O)Nc1ccc2nc(N3CCN(C)CC3)cc(C)c2c1` it was 28.2 µM (active); in that of `CC(C)c1cc(=O)oc2c3c4c(cc12)CCCN4CCC3`, 35.5 µM (active). The value for `Cc1cc(=O)n2cccc(O)c2n1` was 25.1 µM (active); that for `CC(=O)c1ccc(-c2nc3ccccc3n2C)o1` was 31.6 µM (active).

Turning to `COC(=O)c1cc2c(=O)n3ccccc3nc2n(C)c1=N`, the Potency is 25.1 µM (active). The value for `CC1CN(S(=O)(=O)c2cccc(-c3cn4cccnc4n3)c2)CC(C)O1` (centres undefined) was 35.5 µM (active); that for `Cc1ccc2nc3c(cc(C#N)c(=O)n3CCN3CCOCC3)c(=O)n2c1` was 28.2 µM (active). Take `CCCc1cc(=O)oc2c(CN3CCCC3)c(O)ccc12`: the Potency was 35.5 µM (active). The value for `Fc1ccc(CSc2nnc(-c3cc4c(s3)-c3ccccc3CC4)o2)cc1` was 28.2 µM (active); that for `CCN(c1ccccc1)S(=O)(=O)c1cc(C(=O)Oc2ccc3c(C)cc(=O)oc3c2)ccc1C` was 28.2 µM (active). In the case of `CCN(CC)c1cc(C)c2cc(NC(=O)CNC(C)=O)ccc2n1`, the Potency was 35.5 µM (active). In the case of `Cc1c(O)ccc2c3c(c(=O)oc12)CCCC3` it was 35.5 µM (active); in that of `Nc1ccc(-c2nc3ccc(N)cc3o2)cc1`, 35.5 µM (active).

With `COCCn1c(N)c(C#N)c2nc3ccccc3nc21`, the Potency was 35.5 µM (active). For the compound `COC(=O)c1c(N)n(CCCN2CCOCC2)c2nc3ccccc3nc12`, the Potency is 31.6 µM (active). In the case of `CCN(CC)Cc1c(O)c(Cl)cc2c(C)cc(=O)oc12` it was 35.5 µM (active). Take `CCCNC(=O)c1c(N)n(-c2cccc(OC)c2)c2nc3ccccc3nc12`: the Potency was 35.5 µM (active). The value for `Cc1csc2ncc(C(=O)Nc3ccon3)c(=O)n12` was 35.5 µM (active); that for `Fc1cccc(-n2c(-c3ccco3)nc3nc4ccccc4nc32)c1` was 6.31 µM (active); that for `COC(=O)C1=C(C)NC2=C(C(=O)CCC2)C1c1cccc(C)n1` (centres undefined) was 28.2 µM (active). In the case of `O=C(Oc1cc2oc(=O)c3c(c2cc1Cl)CCCC3)c1cccs1` it was 31.6 µM (active); in that of `N#C/C(=C(/O)CCCl)c1ccccn1`, 39.8 µM (active).

For `Cc1c(C#N)c(N)nc2c3c(sc12)NC(=O)CC3c1ccccc1` (centres undefined), the Potency is 5.01 µM (active). In the case of `CC1=C(C#N)C(c2cccnc2)C2=C(CC(C)(C)CC2=O)N1` (centres undefined) it was 28.2 µM (active).
